40 molecules from PubChem BioAssay (NCI) can be followed below.

This is part of a sample that, as a whole, favours compounds with a hit. Of some 83,000 tested, about 20% had one in any assay.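 Activity criterion: percent growth below 10, measured after cells in 96-well plates were exposed to a single compound concentration for 48 hours.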 Active and inactive are the calls of the source.

The experiment has as its system MDA-MB-468 breast. Put plainly: NCI-60 one-dose screen, 48 h (100 = growth as untreated, 0 = no growth, -100 = all killed). The note with it: 10 µM unless noted.
`CC(=O)N=c1ccc2nc3c(cc(N)c4ccccc43)oc-2c1`: the growth is -44.5% (active). For `CSc1nc2sc3cc(Cl)c(Cl)cc3n2c(=N)c1C#N` the value was 72.6% (inactive); for `CN(C)c1ncc(/C=C2\SC(=S)N(Cc3ccccc3Cl)C2=O)s1`, 95.6% (inactive). For `COc1cccc(C(=O)N(c2ccc(F)c(F)c2)C(C(=O)NC(C)(C)C)c2cc3c(C)cc(C)cc3nc2Cl)c1` (stereo not given) the value was 35.2% (inactive); for `COC(=O)[C@@H]1CCCN1C(=O)[C@H]1CCCN1C(=O)[C@@H](Cc1c[nH]c2ccccc12)NC(=S)Nc1cc(C(F)(F)F)cc(C(F)(F)F)c1`, 29.2% (inactive). For the molecule `O=c1c2cccc(Cl)c2sc2c(NCCCNCCO)nc3ccccc3c12`, the growth is -19.5% (active). For `CCN(c1ccc(Cl)cc1)c1nc(-c2ccc([N+](=O)[O-])cc2)cs1` the value was 83.8% (inactive). For `O=C1c2c(O)cc(O)cc2OC(c2ccc(O)c(O)c2)C1O` (stereo not given) the value was 112% (inactive).

Take `Brc1ccc(Nc2csc(-c3ccccn3)n2)cc1`: the growth was 97.5% (inactive). For `O=C(CSc1nnc(-c2ccc(Cl)cc2)n1-c1ccccc1)Nc1cccc(F)c1` the value was 17.2% (inactive). For `O=C(Nc1cccc(-n2cc(-c3ccncc3)c(-c3cc(O)cc(Cl)c3)n2)c1)c1ccc(N2CCOCC2)c(C(F)(F)F)c1` the value was 26% (inactive); for `COc1cc2cc(NCc3ccc(OC(F)F)cc3)nc(C)c2cc1OC`, 64.4% (inactive). For `Nc1ccc2c(c1)Cc1cc(N)c(Br)cc1-2` the value was 81.9% (inactive).

`COc1ccc2c(c1)O/C(=C\c1ccc([N+](=O)[O-])o1)C2=O`: the growth is -46.5% (active).

For `COc1ccc(Cc2cnc(N)nc2N)cc1OC`, the growth was 104% (inactive). Turning to `O=C(OCCCCOC(=O)n1cnc2ccccc21)n1cnc2ccccc21`, the growth is 112% (inactive). For `O=C(OCc1ccccc1)n1nnc2ccccc21` the value was 107% (inactive); for `CC(C)OC(=O)c1ccc2[nH]c(O)c(C(=Nc3ccc(N(C)C(=O)CN4CCN(C)CC4)cc3)c3ccccc3)c2c1`, -91% (active). For `C=CCNC(=S)NNc1ccc([N+](=O)[O-])cn1` the value was 98.7% (inactive); for `CCN(CC)CCn1c(=N)n(CC(O)c2ccc(Cl)c(Cl)c2)c2ccccc21` (stereo not given), 21% (inactive). Turning to `COc1ccc(-c2cc(-c3cccc4ccccc34)n3c(n2)nc2ccccc23)cc1OC`, the growth is 63.2% (inactive).

For `CN(C)CC(=O)Nc1ccc2ncnc(Nc3ccc(Oc4cccc(C(F)(F)F)c4)c(Cl)c3)c2c1`, the growth is -2% (active).

With `CCOc1ccc(-n2nc(C(=O)Nc3cc(OC)c(OC)c(OC)c3)nc2-c2cc(OC)c(OC)c(OC)c2)cc1`, the growth was 82% (inactive). For `O=c1ccc2nc(C(F)(F)F)nn(-c3ccccc3)c-2c1` the value was -73.5% (active); for `O=C1/C(=C/c2cn(-c3ccccc3)nc2-c2ccccc2)SC(=S)N1CCc1ccccc1`, 103% (inactive); for `CC(C)NC(=O)N1C(=O)CCC1NNC(=O)c1ccc([N+](=O)[O-])cc1` (stereo not given), 114% (inactive). For `COc1ccc(S(=O)(=O)NCCCNc2nccc(-c3c(-c4cccc([N+](=O)[O-])c4)nc4sccn34)n2)cc1` the value was 16.2% (inactive); for `NC(N)=NS(=O)(=O)c1ccc(NC2=C(I)C(=O)c3ncccc3C2=O)cc1`, 94.1% (inactive). For `COc1cc(-c2nc(-c3ccccc3)[nH]c2-c2ccnc(NCCCNS(=O)(=O)c3ccc(C)cc3)n2)ccc1F` the value was 79.4% (inactive). For the molecule `CCCCCCCCCc1ccc(OCCOCCOCCOCCOCCOCCOCCOCCOCCO)cc1`, the growth was -11.7% (active). For `Cc1ccc(S(=O)(=O)N/N=C2\CC3CCC2C3)cc1` (stereo not given) the value was 110% (inactive); for `CN(C)c1ccc2cc(-c3ccccc3F)c(N)nc2c1`, 25.6% (inactive); for `COc1cc2nc(-c3ccc(C(F)(F)F)cc3)cc(OCCCN3CCCC3)c2cc1OC`, 43.8% (inactive).

On to `Cc1ccc(-c2nc(C(Cl)Cl)n3nc(-c4ccccc4)cc3n2)cc1`, for which the growth is -21.1% (active). For `CCCCn1c(-c2ccc(-c3nc(-c4ccc(Cl)cc4)no3)cc2)nc(-c2ccccc2)c1-c1ccccc1` the value was 106% (inactive). For `O=C1CCCC=CC[C@H]2C=C(Cl)C(=O)C2=CC[C@H](CCCCC(F)(F)F)OC(=O)CCCC=CC[C@H]2C=C(Cl)C(=O)C2=CC[C@H](CCCCC(F)(F)F)OC(=O)CCCC=CC[C@H]2C=C(Cl)C(=O)C2=CC[C@H](CCCCC(F)(F)F)O1`, the growth is 59.9% [6.25 µM] (inactive). For `N=C(N)c1ccc(-c2ccc(-c3ccc(Cl)cc3Cl)o2)nc1` the value was -33.8% (active). As to `COc1ccc2c(c1OC)C(=O)O[C@@H]2[C@H]1c2c(c(C#CC#Cc3ccc(F)c(F)c3)c3c(c2OC)OCO3)CCN1C`, the growth is 72.4% (inactive). In the case of `CNC(=O)c1cc(Oc2ccc3nc(NC(=O)Nc4ccc(N5CCC(N(C)C)CC5)cc4)sc3c2)ccn1`, the growth is 76.3% (inactive). For `COC(=O)[C@]12CC[C@@H](C(=O)/C=C/c3cccnc3)[C@@H]1[C@H]1CC[C@@H]3[C@@]4(C)C/C(=C/c5cccnc5)C(=O)C(C)(C)[C@@H]4CC[C@@]3(C)[C@]1(C)CC2` the value was -76.1% (active).
